From PubChem BioAssay
Compounds with a hit are over-represented: about 11% of the library has one in this group of screens.
AmpC inh detg: AmpC beta-lactamase inhibition with detergent present; hit rate 0.041% among 370,000; Potency, µM (doses to about 114 µM), inactives show at the top dose activity change, negative = inhibition, hits mostly inhibitors; AmpC hydrolysis of nitrocefin, absorbance 480 nm, 0.01% Triton;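 also: 0% = no-compound wells and -100% = no-enzyme wells; nearly all actives have a fitted effect of over 25% in size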
Target sequence (P00811 whole entry, looked up): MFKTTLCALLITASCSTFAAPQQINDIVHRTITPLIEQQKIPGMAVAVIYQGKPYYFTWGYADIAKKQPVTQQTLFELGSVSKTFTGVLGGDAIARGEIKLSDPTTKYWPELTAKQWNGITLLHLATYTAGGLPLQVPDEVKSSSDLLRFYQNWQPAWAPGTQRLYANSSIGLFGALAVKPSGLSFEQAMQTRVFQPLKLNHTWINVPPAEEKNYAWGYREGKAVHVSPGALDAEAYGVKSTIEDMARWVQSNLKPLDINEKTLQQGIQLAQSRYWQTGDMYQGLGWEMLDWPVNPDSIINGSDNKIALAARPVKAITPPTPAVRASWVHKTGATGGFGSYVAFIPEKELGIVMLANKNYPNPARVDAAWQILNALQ
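20 mM phosphate pH 7.0 + 0.01% (detergent screen) or 0.0001% Triton X-100; 5.3 nM AmpC reagent; cpd preinc 15 min RT; nitrocefin (800 uM stock) to start; A480 q20 s × 4 min; Activity was normalised to no-enzyme and no-compound control wells.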
AmpC inh no detg: inhibitors of E. coli AmpC beta-lactamase without detergent | Potency, µM (highest dose often 57.1 µM), for inactives: top-dose activity change, negative = inhibition, actives largely listed as inhibitors | AmpC nitrocefin hydrolysis, absorbance 480 nm, 0.0001% Triton | hit rate 0.52% among 330,000 | P00811;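 also: plate controls were no compound for no effect and no enzyme for full effect; nearly all actives have a fitted effect of over 20% in size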
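AmpC (5.3 nM in the dispensed reagent) in 20 mM phosphate pH 7.0 with 0.01% (detergent screen) or 0.0001% Triton X-100 was preincubated with compounds for 15 min at room temperature. Nitrocefin was then added from an 800 uM solution, and hydrolysis was followed at 480 nm.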
HCV inhibitor: blocks hepatitis C virus. Huh7.5.1 HCVcc-Cre infection, luciferase reporter, 44 h. Potency, µM (titrated, usually from 41.8 µM), inactives show top-dose activity change, negative = inhibition, usual class: inhibitors. hit rate 3.4% among 340,000
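Seed cells (1,000/well) for 4 h; treat with compound and infect with HCVcc-Cre, moi about 0.5. Incubate 44 h, then detect luciferase activity.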
Pf growth 96h: inhibits malaria parasite growth, 96 h; P. falciparum luciferase reporter growth, 96 h; Potency, µM (doses to about 28.7 µM), for inactives: at the highest dose activity change, negative = inhibition, usual class: inhibitors; hit rate 6.9% among 320,000
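Erythrocytes infected with luciferase-expressing P. falciparum were dispensed at 2% hematocrit and 0.05% parasitemia (final), then incubated with compounds 96 hours at 37 C in 5% CO2. Luminescence after detection reagent addition reported growth.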
AMA1 RON2 block: inhibitors of Plasmodium falciparum AMA1-RON2 interaction; AlphaScreen AMA1-biotinylated RON2 peptide binding; Potency, µM (series often up to 58.2 µM), for the others: at the top dose activity change, negative = inhibition, most hits filed as inhibitors; hit rate 0.2% among 360,000;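 also: 0% = vehicle wells and -100% = peptide control; nearly all actives have a fitted effect of over 45% in size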
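AMA1 (3D7) with his tag at 25 nM final met compounds first, then biotinylated RON2 peptide at 25 nM; detection used donor plus acceptor beads, 10 µg/mL apiece, read by AlphaScreen after 30 min at room temperature.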
Pf growth 48h: inhibits P. falciparum growth in the first generation, 48 h; P. falciparum luciferase growth in erythrocytes, 48 h; Potency, µM (top dose mostly 28.7 µM), without a hit: at the highest dose activity change, negative = inhibition, usual class: inhibitors; hit rate 5.9% among 310,000; AID 504832
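Compounds are pin-transferred into medium, infected erythrocytes (2% hematocrit, 0.1% parasitemia final) are added, and plates sit one parasite generation at 37 C in 5% CO2. Detection reagent is then added and luminescence measured.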
Active calls of the source: *; [ ] = dose if it differs, or a comment. Calls follow the shape of the dose curve; as a rule, active = well fitted curve in the direction sought with a large enough effect; inconclusive = small, poorly fitted or top-dose-only effect, or another doubt; inactive = no such curve, though single readings can be large; an effect the other way counts as inactive or inconclusive. Unless noted, % is scaled to controls: 0 for no effect and ±100 for the full control effect; potency is read from the fitted curve at half-maximal effect.

`Cc1ccc2c(c1)-c1c(c(C(=O)N3CCN(c4cc(C)ccc4C)CC3)nn1C)CS2` gave AmpC inh detg 13%.
`CC[n+]1c(/C=C/c2ccc(OC)c(OC)c2)ccc2ccccc21` gave AmpC inh detg -13%, AmpC inh no detg -9%, HCV inhibitor 2%, Pf growth 96h -19%, AMA1 RON2 block -3% and Pf growth 48h 1µM*.
Screening COC(=O)c1cc(C(=O)Nc2ccc(S(=O)(=O)NC(C)(C)C)cc2)cc([N+](=O)[O-])c1 returned AmpC inh detg -10%, AmpC inh no detg -30%, HCV inhibitor -9%, Pf growth 96h 2.6µM*, AMA1 RON2 block 0% and Pf growth 48h inconclusive.
For CCCN1C(=O)/C(=C\C=C2/Sc3ccccc3N2CC)SC1=S the results were AmpC inh detg -5%, AmpC inh no detg 0%, Pf growth 96h 49% and Pf growth 48h 22%.
For COc1ccc(NC(=O)C2CCCN(S(=O)(=O)c3cccnc3)C2)c(OC)c1 (stereo not drawn) the results were AmpC inh detg inconclusive, AmpC inh no detg 4%, HCV inhibitor inconclusive, Pf growth 96h -1% and AMA1 RON2 block -3%.
`CCOC(=O)c1sc2nc(N3CCOCC3)c3c(c2c1N)CCN(Cc1ccccc1)C3` gave AmpC inh detg -2%, AmpC inh no detg 1%, HCV inhibitor -5%, Pf growth 96h 9.3µM*, AMA1 RON2 block -22% and Pf growth 48h inconclusive.
`O=C(Nc1ccc(F)cc1)c1cccc(N2C(=O)C3C4CCC(C4)C3C2=O)c1` (stereo not drawn) gave AmpC inh detg -5%, AmpC inh no detg -44%, HCV inhibitor 5%, Pf growth 96h -10%, AMA1 RON2 block 14%[2.32 µM] and Pf growth 48h -11%.
For COc1ccc(NC(=O)c2c(NC(=O)CNCc3ccco3)sc3c2CCC3)cc1 the results were AmpC inh detg -7%, AmpC inh no detg 2%, HCV inhibitor -6%, Pf growth 96h inconclusive, AMA1 RON2 block -4% and Pf growth 48h 2.6µM*.
Screening CCCOc1ccc(C(=O)Nc2ccc(C)cc2[N+](=O)[O-])cc1 returned AmpC inh detg -3%, AmpC inh no detg 8%, HCV inhibitor 0%, Pf growth 96h 1%, AMA1 RON2 block 0% and Pf growth 48h 43%.
Screening CCOC(=O)c1sc(NC(=O)C2c3ccccc3Oc3ccccc32)c(C(=O)OCC)c1C returned AmpC inh detg -4%.
For Cc1ccc(NC=C(S(=O)(=O)c2ccccc2)S(=O)(=O)c2ccccc2)cc1 the results were AmpC inh detg -11%, AmpC inh no detg -21%, HCV inhibitor 12%, Pf growth 96h -29%, AMA1 RON2 block -12%[11.6 µM] and Pf growth 48h inconclusive.
`CN(C)S(=O)(=O)c1cccc(NC(=O)c2cc3ccccc3o2)c1` gave AmpC inh detg -2%, AmpC inh no detg -29%, HCV inhibitor inconclusive, AMA1 RON2 block 0% and Pf growth 48h 64%.
Screening Cc1ccc(-n2c(O)c(C=Nc3ccc(S(=O)(=O)N(C)C)cc3)c(=O)[nH]c2=O)cc1 returned AmpC inh detg 0%, AmpC inh no detg -8%, HCV inhibitor -5%, Pf growth 96h 2.1µM* and AMA1 RON2 block 13%.
For Cn1c(SCc2ccc(Br)cc2)nc2c([nH]c3ccccc32)c1=O the results were AmpC inh detg -10%.
`C=CC(=O)Nc1cccc(N(C)c2ccnc(Nc3ccc(N4CCN(C)CC4)cc3)n2)c1` gave HCV inhibitor inconclusive and AMA1 RON2 block 22µM*.
For COc1ccc(OCC(=O)NCc2ccc3c(c2)CCN3C(=O)c2cccc(C)c2)cc1 the results were AmpC inh detg -2%.
COc1cc(/C=C/C(=O)Nc2ccc3nc4n(c(=O)c3c2)CCCC4)cc(OC)c1OC was read as AmpC inh detg -1%, AmpC inh no detg 170%, HCV inhibitor inconclusive, Pf growth 96h -18%, AMA1 RON2 block -6% and Pf growth 48h inconclusive.
